Measurements taken from article PMC10726135, “HNF4α isoforms regulate the circadian balance between carbohydrate and lipid metabolism in the liver”.
In all, about 18,000 sequences were measured (“log2 normalized intensity”: median about 0.36, highest 2% from about 7.3 on). Shown is part of a subset that was picked to be rich in the highest values.

target: T1, HNF4alpha8 (COS-7 nuclear extract) (Homo sapiens, UniProt P41235-5 1-452); assay: protein-binding microarray; COS-7 nuclear extract on double-stranded Agilent 4x180k PBM; binding buffer, salt, pH and temperature not given in the material; high values mean tight binding; conditions: chain copies: 2; label: 3' end of strand 1 on the slide; dsDNA, one strand shown
T1 sequence: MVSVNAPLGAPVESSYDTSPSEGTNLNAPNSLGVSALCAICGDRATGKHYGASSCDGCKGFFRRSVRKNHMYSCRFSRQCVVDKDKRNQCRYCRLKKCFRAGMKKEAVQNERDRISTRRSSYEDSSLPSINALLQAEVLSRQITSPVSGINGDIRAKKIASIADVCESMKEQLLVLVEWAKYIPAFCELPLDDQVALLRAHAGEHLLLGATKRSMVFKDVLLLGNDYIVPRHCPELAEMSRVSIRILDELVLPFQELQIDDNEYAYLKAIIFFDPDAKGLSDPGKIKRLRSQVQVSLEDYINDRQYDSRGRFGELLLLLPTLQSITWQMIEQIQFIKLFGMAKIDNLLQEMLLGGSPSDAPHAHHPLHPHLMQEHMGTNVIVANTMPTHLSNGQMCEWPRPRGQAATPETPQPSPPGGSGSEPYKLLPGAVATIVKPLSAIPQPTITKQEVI
How it was run: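 Binding signal is the background-corrected, normalized gProcessedSignal calculated by Agilent software. It was measured by applying nuclear extracts of COS-7 cells transiently transfected with a human HNF4α isoform expression vector to a custom Agilent SurePrint G3 4x180k array of ~44,000 double-stranded ~60-nt test sequences in quadruplicate, then imaging bound HNF4α on an Agilent G2565CA scanner at 2-µm resolution.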

| Sequence | binding signal [log2 normalized intensity] |
| --- | --- |
| ACTACCTCTTTAGGCTGGACTCTGACCCATGCCTAGGGAGATTAGAGTATCGGTCGA | 7.54 |
| TCCTCTTCCCTACCCCCTGGGAGTAACCTGGCCTAGGGAGATTAGAGTATCGGTCGA | 3.13 |
| CTAGTGTACAGGTGACCTTTGGAATGAACCGCCTAGGGAGATTAGAGTATCGGTCGA | 7.75 |
| TCTAACATTTTTGACCTTCAGCATCTTCAAGCCTAGGGAGATTAGAGTATCGGTCGA | 3.81 |
| ACAGGAGATCAGATGGGGTGAACTTTGGACGCCTAGGGAGATTAGAGTATCGGTCGA | 9.11 |
| TTTATCCTTTTTTGAAGGTTAAAGTCCATTGCCTAGGGAGATTAGAGTATCGGTCGA | 7.82 |
| GTGGACTTTGTCCTGTGGGCTGTAAAAATCGCCTAGGGAGATTAGAGTATCGGTCGA | 5.73 |
| GACATAAATCACATTGTTAGCATAGCCTATGCCTAGGGAGATTAGAGTATCGGTCGA | -0.813 |
| GTTGCCTGTGAGTCAGGTACCTGCTTCTGCGCCTAGGGAGATTAGAGTATCGGTCGA | 0.609 |
| TACAGAATTCTCATGGAGGACTTTGGCCTTGCCTAGGGAGATTAGAGTATCGGTCGA | 7.81 |
| TGACTGGAGCAGAGCGATCAAAGGTCACAGGCCTAGGGAGATTAGAGTATCGGTCGA | 7.44 |
| GCTTATCTGGGAGGGGGAGGTTTTGTGTCTGCCTAGGGAGATTAGAGTATCGGTCGA | 0.884 |
| TTCGGGGCACTGCTCCCTGCCCCTACCCCCGCCTAGGGAGATTAGAGTATCGGTCGA | 5.02 |
| CCCCACCCCCACTGCCTGACCCCAAGTAATGCCTAGGGAGATTAGAGTATCGGTCGA | 7.09 |
| CATACTTCTTCCTGTTTGACCTTCGAACCCGCCTAGGGAGATTAGAGTATCGGTCGA | 10.1 |
| TTTGGCCCCCAGAGCCCCGTGTCTCCCTACGCCTAGGGAGATTAGAGTATCGGTCGA | 4.89 |
| CACTGGGGTCATGGAGCTGGAGGGCAAAGGGCCTAGGGAGATTAGAGTATCGGTCGA | 4.08 |
| AGATAAGACAAGCTCTGTTTGTTTTGTTACGCCTAGGGAGATTAGAGTATCGGTCGA | 1.26 |
| TATCTTTGGAGAATGCCTTTTGTGTAGGAGGCCTAGGGAGATTAGAGTATCGGTCGA | 1.69 |
| CTGATTTAGCTATTTGACCTTCGGCCTCAAGCCTAGGGAGATTAGAGTATCGGTCGA | 8.73 |
| TCTTGGAATGTTGAACCTTTCTTTGTCTTTGCCTAGGGAGATTAGAGTATCGGTCGA | 2.31 |
| ATCAGAGCTGGATGTGAGTTATGACTACTTGCCTAGGGAGATTAGAGTATCGGTCGA | 0.62 |
| CACTTCCCGAGTGAGGCAATGCCTCGCCCTGCCTAGGGAGATTAGAGTATCGGTCGA | -0.664 |
| AGCCCCAACCCACTGTTGCCCCTTCCAAAGGCCTAGGGAGATTAGAGTATCGGTCGA | 4.73 |

| Sequence | binding signal [log2 normalized intensity] |
| --- | --- |
| TGGACAACTGTACTTTGGACTGGGGACCTGGCCTAGGGAGATTAGAGTATCGGTCGA | 6.02 |
| CACCTTCTTTCTCCCAGAGGTCGATCTGATGCCTAGGGAGATTAGAGTATCGGTCGA | 2.25 |
| CAGGTATTTGCTCTGTGATAGCCTTTTACCGCCTAGGGAGATTAGAGTATCGGTCGA | 1.5 |
| CCAGTTCTTTTGACCTTTGCCTCATTCTTAGCCTAGGGAGATTAGAGTATCGGTCGA | 7.02 |
| GTCCATCACCTGGCTCTGAAAAACAAAATGGCCTAGGGAGATTAGAGTATCGGTCGA | -0.567 |
| AGCTTGCTCTCACCAGCTTCTTCTCTTTGAGCCTAGGGAGATTAGAGTATCGGTCGA | -0.143 |
| CAAGCTGACAAACATGTATCAGTGATAGACGCCTAGGGAGATTAGAGTATCGGTCGA | -0.0274 |
| GATAACATCTGGACTTTACACAGACCTTTAGCCTAGGGAGATTAGAGTATCGGTCGA | 4.07 |
| ATTCATTCCCTAAGATTCTGGTCAAAGGTCGCCTAGGGAGATTAGAGTATCGGTCGA | 7.83 |
| ACCTCTTATCAAGCGTGCACCCCAGGTACGGCCTAGGGAGATTAGAGTATCGGTCGA | 1.3 |
| TTTGTTGCCTCTTTTCTGCTTTTGGAATTTGCCTAGGGAGATTAGAGTATCGGTCGA | 3.37 |
| CAGGAGTCGGGAGGTAGGGGTGGCGGGTTGGCCTAGGGAGATTAGAGTATCGGTCGA | 0.403 |
| ATGTCTCCAGAAACCAACCTTTGATCATTCGCCTAGGGAGATTAGAGTATCGGTCGA | 5.75 |
| CAGCTGTTATCTCTTTTGTGATAGAATGAAGCCTAGGGAGATTAGAGTATCGGTCGA | 1.89 |
| GGCGAGTGTGCAATTAGAGCAAAGGTTACTGCCTAGGGAGATTAGAGTATCGGTCGA | 3.57 |
| TTTGGACTTTGGACTTGGGACTTTCGAGTTGCCTAGGGAGATTAGAGTATCGGTCGA | 8.22 |
| CTAGTTCATTAAACATGTTTACTCTGGTCCGCCTAGGGAGATTAGAGTATCGGTCGA | 1.59 |
| CCATGCTCTTTGGCCTGGCATTTGAGACTAGCCTAGGGAGATTAGAGTATCGGTCGA | 0.329 |
| CTTTGGAACCTGCCCTCTGTCCCATGGTGTGCCTAGGGAGATTAGAGTATCGGTCGA | 2.85 |
| ATTCCCCGACTCCTGGGTGTGAGATAAGGCGCCTAGGGAGATTAGAGTATCGGTCGA | 0.0557 |
| GCAAGCTTGACCTTTGATCCAGGCTCAGTGGCCTAGGGAGATTAGAGTATCGGTCGA | 8.22 |
| TAAGATTCTGGTCAAAGGTCAATGAAGCTCGCCTAGGGAGATTAGAGTATCGGTCGA | 6.64 |
| TTTGAAGGTTAAAGTCCATTTTTGAGGACCGCCTAGGGAGATTAGAGTATCGGTCGA | 6.47 |
| AAAGGTCATCGCACCGGCAGGGGAGAACTTGCCTAGGGAGATTAGAGTATCGGTCGA | 1.24 |
